# Laboratory results from PubChem BioAssay (Tox21).
# Records with an inconclusive call do not appear. A call without a number means that no potency is given here. Unmarked numbers belong to inactive results. The source made the active and inactive calls. The call rests on the fitted dose curve.
# Assay: p53 small molecule agonists, cell-based qHTS assay: qHTS cell viability counter screen (AID 1963581); further: nearly all actives have a fitted effect of over 45% in size
# Settings: p53RE-bla HCT-116 viability, ATP luminescence, 16 h; series mostly up to 66 µM
# How it was run: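 Counter screen read by CellTiter-Glo luminescence (ATP content, 30 min at room temperature), run in the same wells as the beta-lactamase reporter read. HCT-116 p53RE-bla cells saw compounds for 16 h at 37 C.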
# Potency means the concentration at half of the fitted maximal effect.
Compound,Potency,"activity change, negative = cytotoxicity"
CC(=O)c1ccc2ccc3ccccc3c2c1,inactive,–
NC(=O)C1(N2CCCCC2)CCN(CCCC(=O)c2ccc(F)cc2)CC1,inactive,–
C/C=C(/C(=C/C)c1ccc(OC(C)=O)cc1)c1ccc(OC(C)=O)cc1,inactive,–
N#CSc1ccc(N)c([N+](=O)[O-])c1,inactive,–
CCCCCCCCCCCSCC(=O)O,inactive,–
CCCN(CCC)C(=O)C(CCC(=O)OCCCN1CCN(CCOC(=O)Cc2c(C)n(C(=O)c3ccc(Cl)cc3)c3ccc(OC)cc23)CC1)NC(=O)c1ccccc1 (centres undefined),inactive,–
CCCC[P+](C)(CCCC)CCCC,inactive,–
CC(C)(C)NC[C@H](O)COc1cccc2c1CCCC2=O,inactive,–
O=C(O)Cc1csc(-c2ccc(Cl)cc2)n1,inactive,–
CCCc1nc2c(C)cc(-c3nc4ccccc4n3C)cc2n1Cc1ccc(-c2ccccc2C(=O)O)cc1,inactive,–
[O-][n+]1cccc(/C(Cl)=N/OC[C@@H](O)CN2CCCCC2)c1,inactive,–
CC12CCC(CC1=O)C2(C)C (centres undefined),inactive,–
CCN(CC)CCOC(=O)C(Cc1cccc2ccccc12)CC1CCCO1 (centres undefined),inactive,–
ClC(Cl)(Br)Br,inactive,–
O=C1c2ccccc2C(=O)C1c1ccccc1,inactive,–
COc1cc(NS(=O)(=O)c2ccc(N)cc2)ncn1,inactive,–
O=C=Nc1cccc(C(F)(F)F)c1,inactive,–
CCCCCCCC[N+](CCCCCCCC)(CCCCCCCC)CCCCCCCC,4.57 µM (active),–
CCCOc1ccc(C(=O)OCCN(CC)CC)cc1N,inactive,–
CCOC(CN1CCN(CC(C)C(=O)c2ccccc2)CC1)c1ccccc1 (centres undefined),–,9.5% [at 13.5 µM]
C/C=C/C(=O)OCC(C)C,inactive,–
COc1ccc(CN2CCN(C(c3ccc(F)cc3)c3ccc(F)cc3)CC2)c(OC)c1OC,15.8 µM (active),–

Compound,Potency,"activity change, negative = cytotoxicity"
CCOC(=O)C(=O)CCCCCCl,inactive,–
CC(C)C[C@H](NC(=O)OCC1c2ccccc2-c2ccccc21)C(=O)O,inactive,–
CCOC(=O)CC(=O)c1cc(F)c(Cl)nc1Cl,inactive,–
CCCCCN=C(N)N/N=C/c1c[nH]c2ccc(OC)cc12,15.8 µM (active),–
CCC(=O)O[C@]1(C(=O)COC)[C@@H](C)C[C@H]2[C@@H]3CCC4=CC(=O)C=C[C@]4(C)C3(F)[C@@H](O)C[C@@]21C (some centres undefined),inactive,–
C[N+](C)(C)CC(O)CC(=O)[O-] (centres undefined),inactive,–
CCOC(=O)N1CCC(n2c(=O)[nH]c3cc(Cl)ccc32)CC1,inactive,–
CCCCCCCC/C=C\CCCCCCCC(=O)OC,inactive,–
CCCCCCCCCCCl,inactive,–
C[C@]12CCC(=O)C=C1CC[C@@H]1[C@@H]2[C@@H](O)C[C@@]2(C)[C@H]1CC[C@]2(O)C(=O)COC(=O)CCC(=O)O,inactive,–
CCCCCCCCC1CO1 (centres undefined),inactive,–
CC(=O)Nc1ccc(N)cc1,inactive,–
CC(=O)N/N=C/c1ccc([N+](=O)[O-])o1,inactive,–
CC(C(=O)O)c1ccc(C(=O)c2ccccc2)s1 (centres undefined),inactive,–
CN(Cc1cc(Br)cc(Br)c1N)C1CCCCC1,inactive,–
O=C(c1ccccc1)c1ccc2n1CCC2C(=O)O (centres undefined),inactive,–
CC(=O)OCC(=O)[C@@]1(OC(C)=O)[C@@H](C)C[C@H]2[C@@H]3C[C@H](F)C4=CC(=O)C=C[C@]4(C)[C@@]3(F)[C@@H](O)C[C@@]21C,inactive,–
CN(C(=O)CCCOc1ccc2[nH]c(=O)ccc2c1)C1CCCCC1,inactive,–
Cc1cccc(C)c1OCC(C)N (centres undefined),inactive,–
NC1[C@H]2CN(c3nc4c(cc3F)c(=O)c(C(=O)O)cn4-c3ccc(F)cc3F)C[C@@H]12 (some centres undefined),inactive,–
O=C(O)c1cc(-c2ccc(F)cc2F)ccc1O,inactive,–
COc1c(C)c2c(c(O)c1C/C=C(\C)CCC(=O)OCCN1CCOCC1)C(=O)OC2,inactive,–
